Results on 11 compounds are retold here after PubChem BioAssay.

Structures are written as SMILES.

This experiment deals with Fibrinogen (Alexa647-labelled). In words: Alexa647-fibrinogen binding to printed small molecules – biochemical, small-molecule microarray, 635/667 nm fluorescence, artefact control for SMM control-protein annotation, profiling panel (AID 1131).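 Note: z-score merges 667 nm fluorescence with per-spot signal-to-noise over triplicate slides.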 Particulars: fibrinogen-A647 binding fluorescence, higher = more signal.
On to `CC(=O)OC[C@H]1O[C@@H](ON=C[C@@H](C)[C@H](OCc2ccccc2)C(C)C)[C@H](OC(C)=O)[C@@H](OC(C)=O)[C@@H]1OC(C)=O`, for which the composite z-score was -0.562.

Compound `CN1C(=O)C2C=CC(C(O)C(c3ccccc3)c3ccccc3)N(NC(=O)OC(C)(C)C)C2C1=O` (stereo unspecified) yielded a composite z-score of 0.973.

For `COC(=O)C1=C(C)N(Cc2ccccc2)[C@]23O[C@](C(=O)OC)(C(=O)N2[C@@H]1c1ccccc1)[C@H]1CCOC(=O)[C@H]13`, the composite z-score amounted to 0.628.

`C=C(CCCC)C(=O)CC[C@@H](OC(C)=O)c1cccc(OCCO)c1` showed a composite z-score of -0.75.

`CO[C@@H]1COC(=O)CC=C[C@@H](C)[C@@H]2C=C[C@@H](O)[C@@H](COC(=O)CC=C[C@H]1C)O2` showed a composite z-score of -1.24.

`COC(=O)[C@@]1(Cc2ccccc2)[C@H]2c3cc(C(=O)N4CCCC4)n(Cc4ccccn4)c3C[C@H]2CN1C(=O)c1ccccc1` displayed a composite z-score of 0.412.

`CCOC(=O)NN=C1C[C@@H](O)[C@@H](O)[C@@H]2[C@@H]3C(=O)N(C(C)(C)C)C(=O)[C@@H]3CC[C@@H]12` gave a composite z-score of -0.417.

In turn, `C=CCN1C(=O)[C@]2(O[C@H](CCn3cc(CCO)nn3)[C@@H]([Si](C)(C)c3ccc(OC)cc3)[C@@H]2C)c2cc(N3CCOC3=O)ccc21` returned a composite z-score of 0.338.

Turning to `CCOc1ccc(N2C(=O)/C(=C/C=C/c3ccccc3OC)S(=O)(=O)C2c2cccc([N+](=O)[O-])c2)cc1` (stereo unspecified), the composite z-score was determined as 0.441.

Compound `O[C@@H](Cc1ccccc1)[C@H]1C2C=CCCC(c3ccccc3)=C2CN1Cc1cccc(Cl)c1` (stereo partly specified) gave a composite z-score of 0.43.

Turning to `CO[C@H]1O[C@H](CO)[C@@H](OC(=O)Nc2ccc(C#N)cc2)[C@H](OC(=O)c2cc3ccccc3[nH]2)[C@H]1OC(=O)c1cc2ccccc2[nH]1`, the composite z-score amounted to 0.787.
